From PubChem BioAssay come the findings set out here.

By inhibition is commonly meant the change of the read-out against control, counted positive when it falls.

A short description of test [1]: inhibitors of TNFa-induced NFkB p65 translocation, primary screen, imaging, HUVEC, MLSMR starter and 10KST1 sets (AID 438;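 active = inhibition above 20% together with a positive visual image hit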;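 note: compound added about 3h40 before a 20 min TNFalpha stimulation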;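 for inhibition: signal is the nuclear over cytoplasmic p65 intensity ratio per well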). The note with it: HUVEC TNFa-induced p65 nuclear translocation; cell count: measured here: nuclei count (cytotoxicity indicator), at 2.08 µM; inhibition: at 2 µM, stronger effect = higher value, 0% TNFa-plus-vehicle, 100% no-TNFa wells.
Test [2] can be described thus: reduction of polyQ htt aggregates in cells – imaging, exon1htt(103Q)mCFP cells, high-content imaging, primary screen (AID 483).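 For nuclei count: percent of the per-plate median nuclei count of sample wells.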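 Note: compound exposure lasted 3 days before fixation.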 The following applies: exon1htt(103Q)mCFP cell line, aggregate imaging, at 2 µM; inhibition of aggregation: stronger effect = higher value; nuclei count: measured here: cell count, toxicity.
Test [3] in a line: endothelial E-selectin expression blockers – imaging, HUVEC, immunofluorescence, MLSMR starter and 10KST1 sets, primary screen (AID 487;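 active = visually confirmed hit in the image check and inhibition above 20%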;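 for inhibition: signal is fraction of cell area covered by stained E-selectin grains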;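 for nuclei count: 100% = median nuclei count of all wells on the same plate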). The following applies: HUVEC TNFalpha-induced E-selectin immunofluorescence imaging, at 2 µM; inhibition: stronger effect = higher value; nuclei count: measured here: cell number, toxicity.
Test [4] concerns the target Voltage-gated potassium channel subunit beta-2 (Rattus norvegicus) (UniProt P62483). The test is described as follows: inhibitors of rat Kvbeta2 reductase activity – biochemical, NADPH fluorescence, primary screen (AID 622;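 active = fluorescence slope higher than the sample average by over 3 SD, cut at about -0.22 in these data, passing the limit was not always enough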;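 note: slope of raw intensity against log time taken from 70 to 1610 s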). The following applies: recombinant KvBeta, 4-cyanobenzaldehyde reduction, at 10 µM, stronger effect = higher value.
Test [5] shares this target. Briefly: enhancers of rat Kvbeta2 NADPH turnover – biochemical, NADPH fluorescence, primary screen (AID 623;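 active = NADPH fluorescence slope more negative than the mean of all samples by about 3 SD, 99.7% confidence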;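 note: fluorescence intensity change per second fitted from 20 to 320 s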). The note with it: Recombinant KvBeta, NADPH fluorescence decrease slope, 10 min; at 10 µM; stronger effect = lower value.
For test [6], the target named is Alpha-2C adrenergic receptor (Homo sapiens) (UniProt P18825). Briefly: compounds altering alpha2C-coupled GIRK flux – cell-based, HEK293 alpha2C/GIRK1/2, thallium flux, primary screen (AID 624;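 active = fluorescence slope after compound addition differing from the mean of all screened samples at 99.7% confidence, in either direction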;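 note: slope of fluorescence ratio to pre-addition baseline per second over 15 to 24 s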). The following applies: thallium flux BTC fluorescence, at 10 µM, actives lie on both sides.
Sequence of Alpha-2C adrenergic receptor (Homo sapiens) (P18825 whole entry, looked up): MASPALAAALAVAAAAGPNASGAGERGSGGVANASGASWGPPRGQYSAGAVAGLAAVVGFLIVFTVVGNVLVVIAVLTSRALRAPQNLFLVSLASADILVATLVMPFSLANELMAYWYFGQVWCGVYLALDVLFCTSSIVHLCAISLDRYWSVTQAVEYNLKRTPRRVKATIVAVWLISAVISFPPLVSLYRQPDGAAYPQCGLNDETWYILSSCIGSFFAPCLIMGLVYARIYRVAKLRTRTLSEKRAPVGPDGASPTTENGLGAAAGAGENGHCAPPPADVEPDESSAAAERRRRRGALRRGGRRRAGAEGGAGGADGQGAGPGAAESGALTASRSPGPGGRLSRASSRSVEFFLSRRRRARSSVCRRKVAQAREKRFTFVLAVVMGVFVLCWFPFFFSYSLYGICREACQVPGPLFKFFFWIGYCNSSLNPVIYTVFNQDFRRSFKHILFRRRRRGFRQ
Test [7] in a line: blockers of RIG-like receptor reporter activation – cell-based, Sendai virus stimulus, luciferase, 10K MLSCN set, TLR/RLR signaling modifier project, primary screen (AID 602276;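 active = inhibition at or above 50% at 10 µM; inactive = inhibition below 50%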;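 note: firefly luciferase from ISG56 promoter only with Renilla not read in this screen; 0% = Sendai virus plus DMSO and 100% = medium plus DMSO without virus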). The following applies: HEK293 RL24 IRF3 luciferase reporter, at 10 µM, stronger effect = higher value. Background: A reporter such as luciferase makes a cellular process visible.
The nature of test [8]: TLR3 IRF3 reporter activation blockers – cell-based, poly I:C stimulus, luciferase, 10K MLSCN set, primary screen (AID 602277;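 active = inhibition of the reporter signal at or above 50%; inactive = inhibition below 50%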). The note with it: HEK293-TLR3 RL24 IRF3 luciferase reporter, at 10 µM, stronger effect = higher value.

Activity calls are given as the source filed them.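 Rule for the calls, unless noted: active = visual image review flags a hit and inhibition of aggregation exceeds 20%; inconclusive = visual hit but inhibition at or below 20%; inactive = no hit on visual image review.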

Sequence of Voltage-gated potassium channel subunit beta-2 (Rattus norvegicus) (P62483 whole entry, looked up): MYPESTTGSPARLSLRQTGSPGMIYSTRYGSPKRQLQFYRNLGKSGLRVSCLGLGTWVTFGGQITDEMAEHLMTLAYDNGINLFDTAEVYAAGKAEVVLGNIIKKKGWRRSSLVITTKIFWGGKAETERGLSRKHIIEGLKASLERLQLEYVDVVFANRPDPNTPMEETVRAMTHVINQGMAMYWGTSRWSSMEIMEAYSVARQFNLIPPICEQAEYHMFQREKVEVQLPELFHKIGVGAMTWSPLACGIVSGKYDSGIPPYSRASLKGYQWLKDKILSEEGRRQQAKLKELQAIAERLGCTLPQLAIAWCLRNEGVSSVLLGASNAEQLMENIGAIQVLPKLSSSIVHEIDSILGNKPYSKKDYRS

On to `CN(CC(=O)N1CCCCC1)S(=O)(=O)c1cccc2cccnc12`, for which, in test [1], the cell count worked out at 792. Besides, the inhibition in test [1] is 4.3% (inactive); in test [3] it was -53.1% (inactive); in test [7], 3.62% (inactive); in test [8], 25.4% (inactive). In addition, in test [2], the inhibition of aggregation is 9.7% (inactive). Further, the values for the nuclei count in test [2] and in test [3] were 112% and 124%, respectively. Also, in test [4], the fluorescence slope is -0.531 (inactive). In addition, the NADPH fluorescence slope in test [5] is -1e-05 (inactive). Moreover, in test [6], the slope is 0.00551 (inactive).
As to `CCn1cc(C(=O)NCC2CCCO2)c(=O)c2cc(S(=O)(=O)N(C)C)ccc21` (centres undefined), the cell count in test [1] stood at 767. Moreover, the inhibition in test [1] is -2.4% (inactive); in test [3], -50.6% (inactive); in test [7] it was -12.7% (inactive); in test [8], 1.32% (inactive). Moreover, in test [2], the inhibition of aggregation was -9.8% (inactive). Moreover, the nuclei count turned out to be 105% in test [2] and 117% in test [3]. Also, the fluorescence slope in test [4] was -0.465 (inactive). The NADPH fluorescence slope in test [5] is -8.2e-05 (inactive). For the same compound, in test [6], the slope was 0.00671 (inactive).
As to `COc1ccc(C(=O)OCC(=O)NCc2ccco2)cc1OC`, the cell count in test [1] amounted to 573. Besides, the inhibition in test [1] is -18.9% (inactive); in test [3] it was -12.3% (inactive); in test [7] it was 17.6% (inactive); in test [8], 27.6% (inactive). For the same compound, in test [2], the inhibition of aggregation was -1.1% (inactive). Further, the nuclei count is 107% in test [2] and 121% in test [3]. Besides, the fluorescence slope in test [4] is -0.467 (inactive). Also, the NADPH fluorescence slope in test [5] is -7.7e-05 (inactive). Also, in test [6], the slope was 0.00497 (inactive).
Regarding `Cn1cccc1Cc1nnc(SCC(N)=O)n1-c1ccc(F)cc1`, the cell count in test [1] was 845. Also, the inhibition in test [1] is 4.6% (inactive); in test [3], -106% (inactive); in test [7] it was 10.4% (inactive); in test [8], 24.3% (inactive). For the same compound, the inhibition of aggregation in test [2] is 15.1% (inactive). The nuclei count in test [2] was 102%; in test [3], 125%. Further, in test [4], the fluorescence slope was -0.569 (inactive). Also, the NADPH fluorescence slope in test [5] is -3.1e-05 (inactive). In addition, the slope in test [6] is 0.00615 (inactive).
For `CC1CN(C2CCCCC2)c2nc3c(c(=O)[nH]c(=O)n3C)n2C1` (centres undefined), in test [1], the cell count worked out at 234. In addition, the inhibition is -2% (inactive) in test [1], 4.4% (inactive) in test [3], 13.1% (inactive) in test [7] and 40.3% (inactive) in test [8]. For the same compound, in test [2], the inhibition of aggregation is -5.5% (inactive). Further, the nuclei count was 77.6% in test [2] and 108% in test [3]. In test [4], the fluorescence slope is -0.642 (inactive). In addition, the NADPH fluorescence slope in test [5] was 3.4e-05 (inactive). The slope in test [6] was 0.00609 (inactive).
As for `O=c1c2ccc(-c3nnc4n3-c3ccccc3SC4)cc2nc2n1CCCCC2`, the cell count in test [1] is 473. Moreover, the inhibition in test [1] is -1.1% (inactive); in test [3], -41.6% (inactive); in test [7], 11.2% (inactive); in test [8] it was 14.5% (inactive). Besides, in test [2], the inhibition of aggregation is 9% (inactive). The nuclei count in test [2] turned out to be 111%; in test [3], 116%. In test [4], the fluorescence slope is -0.414 (inactive). In test [5], the NADPH fluorescence slope was -3.1e-05 (inactive). Moreover, the slope in test [6] was 0.00551 (inactive).
Take `Cc1ccccc1NC(=O)C1CCCN(S(=O)(=O)c2cccc3cccnc23)C1` (centres undefined): in test [1], the cell count is 613. Further, the inhibition was 6.8% (inactive) in test [1], -45.4% (inactive) in test [3], 1.01% (inactive) in test [7] and 13.7% (inactive) in test [8]. For the same compound, the inhibition of aggregation in test [2] is 21% (inactive). For the same compound, the nuclei count in test [2] turned out to be 71.1%; in test [3], 112%. The fluorescence slope in test [4] is -0.554 (inactive). The NADPH fluorescence slope in test [5] was 1.2e-05 (inactive). The slope in test [6] is 0.00703 (inactive).
With `COc1ccc(C)cc1NC(=O)c1nc2nc(C)cc(C)n2n1`, the cell count in test [1] came out at 471. The inhibition in test [1] is 3.8% (inactive); in test [3], -23.4% (inactive); in test [7], 18.5% (inactive); in test [8], 9.03% (inactive). Besides, the inhibition of aggregation in test [2] was 5.2% (inactive). The nuclei count in test [2] was found to be 98.1%; in test [3], 124%. The fluorescence slope in test [4] was -0.297 (inactive). Further, in test [5], the NADPH fluorescence slope is 1.4e-06 (inactive). The slope in test [6] is 0.00674 (inactive).
Take `CN(Cc1cccs1)CC(O)COCc1ccco1` (centres undefined): in test [1], the cell count was 407. For the same compound, the inhibition is 6% (inactive) in test [1], -28.9% (inactive) in test [3], 11.5% (inactive) in test [7] and 23.9% (inactive) in test [8]. Further, the inhibition of aggregation in test [2] was -40.7% (inactive). For the same compound, the nuclei count in test [2] was found to be 116%; in test [3], 113%. The fluorescence slope in test [4] was -0.591 (inactive). Moreover, the NADPH fluorescence slope in test [5] is -4.7e-05 (inactive). Besides, the slope in test [6] is 0.00778 (inactive).
`COC(=O)CN1C(=O)C(O)(CC(=O)c2ccc(C)cc2)c2cc(Br)ccc21` (centres undefined): in test [1], the cell count is 612. The inhibition was 2.9% (inactive) in test [1], -49.2% (inactive) in test [3], 4.14% (inactive) in test [7] and -1.15% (inactive) in test [8]. In test [2], the inhibition of aggregation is -6% (inactive). Further, the nuclei count in test [2] amounted to 94.5%; in test [3], 113%. The fluorescence slope in test [4] was -0.436 (inactive). Also, in test [5], the NADPH fluorescence slope was -4.5e-05 (inactive). Besides, the slope in test [6] was 0.00497 (inactive).
Consider `CC(C)(C)NC(=O)Cn1nnnc1-c1nonc1N`, for which the cell count in test [1] is 433. Moreover, the inhibition is 9.2% (inactive) in test [1], -94.7% (inactive) in test [3], -5.7% (inactive) in test [7] and -10.1% (inactive) in test [8]. The inhibition of aggregation in test [2] is -5.9% (inactive). In addition, the nuclei count in test [2] and in test [3] was 120% throughout. Besides, the fluorescence slope in test [4] is -0.618 (inactive). The NADPH fluorescence slope in test [5] is -4.6e-05 (inactive). For the same compound, the slope in test [6] is 0.00302 (inactive).
For `COc1ccc(C2=CC(=O)OC3(CCCCC3)O2)cc1`, the cell count in test [1] turned out to be 390. The inhibition in test [1] was -5.3% (inactive); in test [3], -152% (inactive); in test [7] it was 13% (inactive); in test [8] it was 22.7% (inactive). Besides, the inhibition of aggregation in test [2] is -4.6% (inactive). Moreover, the nuclei count in test [2] amounted to 99.3%; in test [3] it was 115%. The fluorescence slope in test [4] was -0.475 (inactive). The NADPH fluorescence slope in test [5] was -8.9e-05 (inactive). For the same compound, the slope in test [6] is 0.0046 (inactive).
In the case of `CC(=O)C1=C(C)OC(N)=C(C#N)C1c1ccncc1` (centres undefined), in test [1], the cell count came to 322. For the same compound, the inhibition in test [1] is 3.7% (inactive); in test [3], 39.3% (inactive); in test [7], 12.5% (inactive); in test [8] it was 16.8% (inactive). Further, the inhibition of aggregation in test [2] is -14.4% (inactive). Moreover, the nuclei count in test [2] turned out to be 97.8%; in test [3], 112%. Besides, the fluorescence slope in test [4] is -0.616 (inactive). For the same compound, the NADPH fluorescence slope in test [5] was -5.3e-05 (inactive). Besides, in test [6], the slope is 0.004 (inactive).
Regarding `Cc1cc(NS(=O)(=O)c2ccc(NC(=O)COc3ccc(Cl)cc3)cc2)no1`, the cell count in test [1] was 361. Moreover, the inhibition is 0.4% (inactive) in test [1], -54.3% (inactive) in test [3], 13% (inactive) in test [7] and 19.8% (inactive) in test [8]. For the same compound, the inhibition of aggregation in test [2] is -9.7% (inactive). Also, the results for the nuclei count in test [2] and in test [3] were 118% and 122%, respectively. Besides, the fluorescence slope in test [4] was -0.292 (inactive). In test [5], the NADPH fluorescence slope was -6.7e-05 (inactive). Besides, the slope in test [6] is 0.00576 (inactive).
